CHX counter: counter-screen hit for Shiga toxin inhibitors, cycloheximide | AID 2314 | cell reporter, cycloheximide protein synthesis inhibition counterscreen | max response, % | 300,000 tested, 12% active; in the data active = max response mostly above about 13%, no sharp cut-off; inactive = mostly below about 14%; note: read at 38.3 µM for the half of the compounds with a filed dose; 0% is about no effect
HCMV antiviral: human cytomegalovirus inhibition; AID 1259415; activity change, negative = inhibition, % at 57.5 µM; 410,000 tested, 4.5% active; HFF cells, HCMV-luciferase reporter, 72 h; stronger effect = lower value; in the data active = activity change below about -60%; inconclusive = no clear call, values can overlap the other calls; inactive = above about -39%; note: % is set by controls: 0 for no effect and ±100 for the full control effect
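After 16 h attachment at 37C, HFF cells received test compound and HCMV-luciferase (1 PFU/cell); reporter luminescence read 72 h later, data normalized against buffer-only and known inhibitor Salinomycin.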
Pf growth 48h: inhibits P. falciparum growth in the first generation, 48 h. P. falciparum luciferase growth in erythrocytes, 48 h. Potency, µM (doses to about 28.7 µM), for inactives: at the highest dose activity change, negative = inhibition, actives largely listed as inhibitors. 310,000 tested, 5.9% active; note: potency is the fitted concentration of half-maximal effect; % is set by controls: 0 for no effect and ±100 for the full control effect
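Firefly luciferase activity from engineered P. falciparum reports growth; inhibitors lower the luminescent signal. Cultures contained 2% hematocrit erythrocytes at 0.1% final parasitemia.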
Pf growth 96h: P. falciparum growth inhibition at 96 hour, primary screen for plastid delayed-death inhibitors | 320,000 tested, 6.9% active | Potency, µM (doses to about 28.7 µM), inactives show top-dose activity change, negative = inhibition, hits mostly inhibitors | P. falciparum luciferase reporter growth, 96 h; note: potency is the fitted concentration of half-maximal effect; % is set by controls: 0 for no effect and ±100 for the full control effect
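96 h incubation, 37 C, 5% CO2, of luciferase-reporter P. falciparum-infected RBCs (2% hematocrit, 0.05% parasitemia final) with test compounds; endpoint luminescence.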
Shiga toxin inh: inhibitors of Shiga toxin in Vero cells | AID 2315 | inhibition, % at 38.7 µM | 290,000 tested, 9.2% active | Vero cells, Shiga toxin protein synthesis inhibition reporter; in the data active = inhibition mostly above about 28%, no sharp cut-off; inactive = mostly below about 43%; note: 0% is about no effect
An asterisk follows results filed as active; i = inactive; ? = inconclusive; · = no result shown; + = active, no number. Compounds with a hit are over-represented: about 20% of the library has one in this group of screens. Unless noted, calls come from the whole dose curve; as a rule, active = well fitted inhibition curve with a large enough effect; inconclusive = small, poorly fitted or top-dose-only effect, or another doubt; inactive = no such curve, though single readings can be large or run the other way.

SMILES	CHX counter	HCMV antiviral	Pf growth 48h	Pf growth 96h	Shiga toxin inh
CC1(C)CC(N=c2cc(-c3ccccc3)oc3ccc(Cl)cc23)CC(C)(C)N1	10	-99*	?	?	-14
CCc1ccccc1NC(=O)Nc1cc(C(=O)NCc2ccc(C(C)C)cc2)ccc1N1CCCC1	·	-27	·	·	·
CCCc1cc(C(=O)Nc2ccccc2C(=O)OC)no1	-3	82	4%	12µM*	12
Cc1ccc(Nc2nc3ccccc3o2)cc1F	38*	16	·	i	83
CC(C)(C)OC(=O)N1CCC(NC(=O)c2nc[nH]c2C(=O)N2CCN(C(=O)OC(C)(C)C)CC2)CC1	·	-19	10µM*	?	·
COCc1nnc(NC(=O)CSc2ccc(C)cc2)s1	3	7	?	?	-13
Cc1c(Cl)cccc1NC(=O)Cn1c(=O)nc(-c2ccccc2)c2ccccc21	·	-87*	·	·	·
COc1ccc(N=C2C(=Nc3ccc(OC)cc3)N(c3ccc(OC)cc3)C(=S)N2c2ccccc2)cc1	60*	-16	28%	·	70*
Cc1ccc2c(c1)C(c1ccccc1)N(C(=O)c1ccc(S(=O)(=O)N3CCCC3)cc1)CC(=O)N2 (configuration not stated)	·	-7	·	·	·
COc1nc(N)nc2c1ncn2C1OC(CO)CC1O (configuration not stated)	·	12	·	·	·
Cc1ccc2ccc3cc(C(=O)Nc4ccc(C)c(F)c4)nc3c2[nH]1	·	-76*	·	·	·
N/C(=N\NC(=O)c1ccccc1)c1cc2ccccc2oc1=O	7	42	-26%	-2%	-6
O=c1oc2ccccc2c(N2CCCC2)c1CN1CCCC1	0	28	28%	·	-20
Cc1cccc(N2CCN(c3cccc(C)c3)C2c2cccnc2)c1	34*	-8	1.9µM*	-24%	71*
CCOC(=O)C1=C(C)NC2=C(C(=O)C(C(=O)OCC)C(c3ccc(OC)cc3)C2)C1c1ccccn1 (configuration not stated)	-2	6	?	9%	-4
Cc1sc2ncnc(N3CCC(C(=O)N(C)CC(=O)Nc4ccccc4Cl)CC3)c2c1C	-2	-79*	?	?	-11
COc1ccc2c(c1)[C@@H](NCc1ccccn1)[C@H](C)[C@@H](c1ccccc1)N2C(=O)NC(C)C	·	19	·	·	·
COCC1CCN(C(=O)c2oc3c(F)cccc3c2C)C1 (configuration not stated)	23*	12	?	?	33*
O=C(O)C(Cc1ccc(O)cc1)N1C(=O)c2ccccc2C1=O (configuration not stated)	-4	-23	·	10%	-6
COc1cccc(C(c2c(N)n(C)c(=O)n(C)c2=O)C(C)[N+](=O)[O-])c1 (configuration not stated)	-3	-24	?	17%	22
COc1ccc(O)c(C2=Nc3ccccc3N=C(c3ccco3)C2)c1	8.7*	-12	-29%	-21%	32
O=C(N/N=C/c1ccc2c(c1)OCCO2)c1ccncc1	21	29	4%	15%	29
CCCCCCCCC(=O)N/N=C/c1ccccn1	-3	3	?	54%	-7
Cc1cc(C(=O)COC(=O)c2ccc(N)c([N+](=O)[O-])c2)c(C)n1Cc1ccc2c(c1)OCO2	1	-25	3%	7%	-7
CCN(CC)c1ccc(CNc2nc3ccccc3n2C)cc1	8	2	7%	16%	44*
SMILES	CHX counter	HCMV antiviral	Pf growth 48h	Pf growth 96h	Shiga toxin inh
CCn1nc(C)cc1C(=O)N1CCc2c([nH]c3ccccc23)C1c1cc(F)ccc1F (configuration not stated)	55*	49	?	?	82*
CCCCOC(=O)C1=C(C)NC(=O)NC1c1ccc(N(C)C)cc1 (configuration not stated)	-2	3	18%	176%	-7
CCCc1ccc(C2C3=C(CC(C)(C)CC3=O)NC3=C2C(=O)c2ccccc23)cc1 (configuration not stated)	-2	?	9.3µM*	3.3µM*	-9
O=C(CSc1n[nH]c(-c2ccc(S(=O)(=O)NC3CCCCC3)cc2)n1)N1CCCC1	-5	-61*	-7%	10%	-12
Nc1c(C(=O)OCC2CCCO2)c2nc3ccccc3nc2n1-c1ccc2c(c1)OCCO2 (configuration not stated)	35*	-66*	?	·	60*
CNC(=S)N/N=C/c1ccc(-c2ccc(C(=O)O)cc2)o1	23*	-16	1%	264%	56*
Cc1ccccc1OCc1nc(-c2ccc(NC(=O)c3ccc4c(c3)OCO4)cc2)no1	15	-14	?	-7%	20
O=S(=O)(Nc1ccc(N2CCCCC2)cc1)c1ccc(F)cc1F	16*	-60*	?	?	21
Cc1cc(C)c(NC(=O)CO/N=C2\CCCc3nonc32)c(C)c1	-4	?	-3%	2%	-17
Cc1ccc(NC(=O)CC(C)c2ccccc2)cc1S(=O)(=O)N1CCOCC1 (configuration not stated)	·	-34	·	·	·
O=C(Nc1cccc(Cl)c1)c1cc(-c2ccccc2)on1	·	-12	·	·	·
CC(CN1C(C)CCCC1C)OC(=O)c1ccc(Cl)cc1 (configuration not stated)	-4	?	17%	32%	-13
COc1ccc(Nc2ncc(C#N)c(N)n2)c(OC)c1	20*	22	34%	26%	70*
O=C(N/N=C/c1ccccc1Br)c1ccc(CSc2cccc3cccnc23)cc1	12*	-35	·	?	8
CCOc1ccc(C(=O)Nc2cc(-c3nc4ccccc4[nH]3)ccc2Cl)cc1[N+](=O)[O-]	27*	-85*	?	25%	-4
CCOC(=O)c1c(NC(=O)c2cc(-c3ccc(Cl)cc3)on2)sc(C)c1C	·	5	·	·	·
O=C1CCC/C(=N\NC(=O)c2ccc(CSc3cccc4cccnc34)cc2)C1	-1	-24	93%	?	3
CCOc1ccc(NC(=O)c2csc3c2CCCC3)cc1	36*	-19	282%	349%	32
Cc1cc(C(=O)COC(=O)c2nccnc2N)c(C)n1C	42*	-25	341%	294%	103*
O=C(Cc1cccc2ccccc12)Nc1nc2ccccc2[nH]1	-2	-21	?	·	-39
COc1cc(CN2CCc3nc(N4CCN(c5ncccn5)CC4)ncc3C2)cc(OC)c1OC	·	-63*	·	·	·
Cc1ccc(C(=O)N(CCC2=CCCCC2)c2c(N)n(Cc3ccccc3)c(=O)[nH]c2=O)o1	·	-25	?	9%	·
Cc1ccc(-n2nc(C)c(NC(=O)CCl)c2C)cc1	-1	-101*	3.7µM*	-102%	10
Cc1cccc(C)c1NC(=O)CCCN1C(=O)CCn2nc(-c3cn(C)c4ccccc34)cc21	·	-2	·	·	·
COc1cc(/C=C/C(=O)NC(=O)c2ccccc2O)ccc1O	-2	·	?	-7%	-22
CSC1=NCCN1C(=O)Cc1cccs1	6	34	·	24%	15
O=C(c1ccc(F)cc1)N1CCc2c([nH]c3ccccc23)C1c1ccc(Cl)cc1 (configuration not stated)	·	-66*	·	·	·
CCN=C1S/C(=C\c2ccc(-c3cccc(C(=O)O)c3)o2)C(=O)N1CC	83*	·	i	-29%	+
Cc1ccc(SC(C)c2nc(-c3cccnc3)no2)cc1 (configuration not stated)	6	10	?	-14%	70

Screening data (PubChem)
